NS1 inh: blocks influenza NS1 protein function; Potency, µM (highest dose often 46.1 µM), for the others: top-dose activity, positive = more growth; hit rate 0.4% among 270,000; AID 2326; calls by dose curve; note: potency is the fitted concentration of half-maximal effect; actives are rising curves; nearly all actives have a fitted effect of over 50% in size
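OD600 was taken as the measure of yeast growth restored by compound in an NS1-expressing S. cerevisiae strain. Cells had been washed out of glucose medium and diluted 1:100 into galactose -URA medium, pH 6.0.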
LmPK inh: LmPK (Leishmania mexicana) enzyme inhibition; hit rate 0.37% among 290,000; Q27686; Potency, µM (doses to about 57.5 µM), for inactives: at the highest dose activity change, negative = inhibition, usual class: inhibitors; purified LmPK, Kinase-Glo ATP luminescence, 1 h; note: potency is the fitted concentration of half-maximal effect; % is set by controls: 0 for no effect and ±100 for the full control effect
Target sequence (Q27686 whole entry, looked up): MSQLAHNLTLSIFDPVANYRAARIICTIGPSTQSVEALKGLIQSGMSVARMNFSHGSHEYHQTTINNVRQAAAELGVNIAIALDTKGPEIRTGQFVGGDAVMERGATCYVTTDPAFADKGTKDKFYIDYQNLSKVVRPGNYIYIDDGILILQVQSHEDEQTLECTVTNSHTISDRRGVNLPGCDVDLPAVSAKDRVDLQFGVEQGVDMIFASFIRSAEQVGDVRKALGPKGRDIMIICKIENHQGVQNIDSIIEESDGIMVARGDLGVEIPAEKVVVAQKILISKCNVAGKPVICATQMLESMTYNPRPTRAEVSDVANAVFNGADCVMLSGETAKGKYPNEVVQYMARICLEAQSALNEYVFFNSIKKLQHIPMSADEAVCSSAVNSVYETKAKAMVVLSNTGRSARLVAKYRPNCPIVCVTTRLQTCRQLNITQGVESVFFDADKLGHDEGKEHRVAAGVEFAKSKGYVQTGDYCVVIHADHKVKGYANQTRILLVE
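0.1 nM LmPK, 0.5 mM PEP, 0.1 mM ADP; 50 mM imidazole pH 7.2, 7 mM MgCl2, 50 mM KCl; 1 h RT. Kinase-Glo luminescence readout, normalized to no-enzyme (full inhibition) and uninhibited wells.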
Sm TGR block: S. mansoni TGR enzyme inhibition. hit rate 3% among 360,000. AID 485364. purified TGR, DTNB reduction, TNB absorbance 405 nm. Potency, µM (titrated, usually from 114 µM), without a hit: at the top dose activity change, negative = inhibition, most hits filed as inhibitors. Q962Y6; note: potency is the fitted concentration of half-maximal effect; % is set by controls: 0 for no effect and ±100 for the full control effect; nearly all actives have a fitted effect of over 60% in size
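First, TGR (20 nM dispensed) and NADPH were mixed with compound. Second, a 15 min room-temperature incubation followed. Third, further NADPH and then DTNB were added to start the reaction. Finally, TNB absorbance was monitored kinetically.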
TbPYK inhibitor: blocks Trypanosoma brucei pyruvate kinase; Potency, µM (top dose mostly 76.8 µM), for inactives: at the highest dose activity, negative = inhibition, actives largely listed as inhibitors; Q57TT1; hit rate 0.12% among 410,000; TbPYK enzyme, Kinase-Glo Plus ATP luminescence, 45 min; note: potency is the fitted concentration of half-maximal effect; % is set by controls: 0 for no effect and ±100 for the full control effect; nearly all actives have a fitted effect of over 50% in size
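Luminescent Kinase-Glo Plus end-point after 45 min room-temperature reaction of T. brucei pyruvate kinase started with 130 uM ADP (final). Buffer TEA 50 mM pH 7.2 with KCl, MgCl2, BSA, Tween-20; titration-based qHTS with fitted concentration-effect curves.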
Giardia FBPA inh: inhibitors of Giardia lamblia fructose-1,6-bisphosphate aldolase | A8B2U2 | purified Giardia FBPA | Potency, µM (highest dose often 59.6 µM), for the others: top-dose activity, negative = inhibition, actives largely listed as inhibitors | hit rate 0.71% among 290,000; note: potency is the fitted concentration of half-maximal effect; % is set by controls: 0 for no effect and ±100 for the full control effect; nearly all actives have a fitted effect of over 55% in size
Target sequence (A8B2U2 whole entry, looked up): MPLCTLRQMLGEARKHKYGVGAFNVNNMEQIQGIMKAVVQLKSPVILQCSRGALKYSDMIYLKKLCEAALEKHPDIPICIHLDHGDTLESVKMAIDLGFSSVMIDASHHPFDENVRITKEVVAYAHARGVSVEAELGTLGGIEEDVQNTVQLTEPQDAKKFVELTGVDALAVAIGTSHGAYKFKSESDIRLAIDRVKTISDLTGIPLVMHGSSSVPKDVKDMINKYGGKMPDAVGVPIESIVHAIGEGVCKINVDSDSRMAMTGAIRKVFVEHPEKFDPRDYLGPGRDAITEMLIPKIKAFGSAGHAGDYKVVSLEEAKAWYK
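40 nM FBPA preincubated 10 min at RT with compound (up to 57.5 uM final), then substrate plus GAPDH/TPI/NAD/arsenate coupling and diaphorase/resazurin added. Fluorescence read after 20 min at RT, 525/598 nm.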
RE007 growth inh: less growth of the S. pombe RE007 Vpr strain; S. pombe RE007 Vpr strain, BacTiter-Glo ATP luminescence, 24 h; hit rate 0.21% among 360,000; Potency, µM (series often up to 92.2 µM), for inactives: top-dose activity change, negative = less growth, hits mostly inhibitors; AID 651644; active = well fitted falling curve with a large enough effect; inconclusive = small, poorly fitted or top-dose-only effect; inactive = no such curve, though single readings can be large or run the other way; note: potency is the fitted concentration of half-maximal effect; % is set by controls: 0 for no effect and ±100 for the full control effect; nearly all actives have a fitted effect of over 50% in size
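Fission yeast RE007 carrying one integrated HIV-1 vpr copy, seeded at OD 0.01 in PMG+AL medium with 23 nL pinned compound. Grown 24 h at 30 degrees; viability read by BacTiter-Glo luminescence after 5 min.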
NS1 inh valid: validation of influenza NS1 protein function inhibitors | 1,400 tested, under 10 active | activity change, negative = inhibition, % at 32.9 µM | AID 492980 | influenza NS1 function cell assay, 15-point titration | shares compounds with NS1 inh; calls by dose curve; note: 0% is about no effect
* hit, by the source's call; ? = inconclusive; . = no result shown; [ ] = remark or other dose. Compounds with a hit are over-represented: about 3.5% of the library has one in this group of screens. Unless noted, calls come from the whole dose curve; as a rule, active = well fitted curve in the direction sought with a large enough effect; inconclusive = small, poorly fitted or top-dose-only effect, or another doubt; inactive = no such curve, though single readings can be large; an effect the other way counts as inactive or inconclusive.

SMILES	NS1 inh	LmPK inh	Sm TGR block	TbPYK inhibitor	Giardia FBPA inh	RE007 growth inh	NS1 inh valid
CCNC(=O)CC1C(=O)N(c2ccc(C)cc2)C(=O)N1Cc1ccc(C)cc1 (stereo not drawn)	.	.	2.7%	-3.3%	.	.	.
Cc1ccc(-n2c(O)c(/C=N/NC(=O)c3ccncc3)c(=O)[nH]c2=O)cc1	0.0%	-1.3%	?	-2.6%	-14.7%	-5.1%	.
c1ccc(CNc2c3c(nc4ncnn24)CCCC3)nc1	-1.9%	-2.5%	-24.7%	3.4%	23.1%	0.1%	.
O=C1NC(=S)S/C1=C/c1ccc(N2CCOCC2)o1	7.94µM*	?	3.55µM*	?	?	?	2.0
C=C1CC2C3C=C(C)C4=CC(=O)CCC4(C)C3CCC2(C)[C@@]1(OC(C)=O)C(C)=O (stereo partly drawn)	.	.	.	2.1%	.	.	.
O=C(Nc1ccccc1F)Nc1cc(S(=O)(=O)N2CCOCC2)ccc1N1CCCC1	.	1.1%[11.5 µM]	-1.8%	-0.5%	3.6%	-10.6%	.
COc1ccc(NC(=O)[C@@H](c2ccccc2)N2Cc3ccccc3C2=O)cc1OC	.	.	7.2%	5.5%	.	.	.
COc1cc(C(=O)Sc2ccc(C)cc2)cc(OC)c1OC	-9.6%	0.2%	-21.2%	1.3%	-1.3%	-9.4%	.
CCOc1cc(/C=C2\C(=O)NC(=O)N(CCc3ccc(F)cc3)C2=O)ccc1O	0.355µM*	1.0%	?	-18.2%	-16.6%	-9.6%	29.8
COc1cc2[nH]c(=O)n(CCCC(=O)NCc3ccc(Cl)cc3)c(=O)c2cc1OC	.	.	-8.0%	-0.1%	.	.	.
Cc1nc2cc(-c3cccc(F)c3)nn2c(C)c1CCC(=O)Nc1ccccc1C(N)=O	.	.	3.6%	0.7%	.	.	.
O=C(CSc1cn(CC(=O)N2CCOCC2)c2ccccc12)N1CCOCC1	?	6.6%	-4.8%	-1.0%	5.6%	-2.9%	5.9
CC(C)NC(=O)C1CCCN(S(=O)(=O)c2cccs2)C1 (stereo not drawn)	2.24µM*	2.9%	2.6%	-15.0%	7.0%	8.4%	-2.4
O=C(Nc1ncc(Cc2ccccc2Cl)s1)C1=NCCN1	-30.0%	-0.2%	0.2%	-0.3%	9.5%	-19.5%	.
COc1ccc(/C=C/C(=O)NCCc2ccc(S(N)(=O)=O)cc2)cc1	24.9%	-2.2%	0.3%	-9.9%	8.7%	7.8%	.
Clc1cc(Br)ccc1OCCN1CCOCC1	-2.8%	-1.1%	-8.9%	5.7%	-24.1%	-12.8%	.
CC1(OC(=O)c2cccs2)C(=O)C=C2C=C3CCCN3C=C2C1=O (stereo not drawn)	?	-5.6%[11.5 µM]	35.5µM*	-10.5%	?	0.0%	33.9
CC(C)CCSc1nc2c(c(=O)[nH]c(=O)n2C)n1CCCc1ccccc1	?	0.4%	-4.8%	-2.9%	22.7%	9.3%	-28.5
COc1ccc(OC)c(NC(=O)Cn2c(=O)cc(C)c3c(C)nn(-c4cccc(Cl)c4C)c32)c1	.	.	-8.6%	5.3%	.	.	.
CCOC(=O)CSc1nc2ccc(N3CCOCC3)cc2c(=O)n1Cc1ccc2c(c1)OCO2	?	-1.1%	-17.1%	.	?	.	-25.6
O=C(c1ccccc1)[C@H]1[C@H](c2ccccc2)[C@@]2(N=C(c3ccccc3)OC2=O)C2c3ccccc3C=NN21 (stereo partly drawn)	2.51µM*	-2.4%	-7.5%	.	-5.3%	.	-16.8
CCCCC1(CO)C(=O)N(c2ccccc2)N(c2ccccc2)C1=O	4.1%	6.4%	-12.5%	-3.8%	-7.8%	3.0%	.
COC(=O)Cc1cc(=O)n(-c2ccccc2)[nH]1	8.91µM*	-5.8%	-11.4%	0.0%	-9.0%	6.5%	36.9
Cc1cc(C)c(S(=O)(=O)N2CCC(n3c(C(F)(F)F)nc4cccnc43)CC2)c(C)c1	.	.	6.9%	0.8%	.	.	.
O=C(COc1ccc(F)cc1Cl)Nc1cc(S(=O)(=O)N2CCOCC2)ccc1N1CCCCC1	3.55µM*	-10.1%	-6.6%	0.0%	8.3%	2.7%	-36.0
SMILES	NS1 inh	LmPK inh	Sm TGR block	TbPYK inhibitor	Giardia FBPA inh	RE007 growth inh	NS1 inh valid
COc1ccc(-c2nnc(SC(C(=O)c3c[nH]c4ccccc34)c3ccccc3)n2N)cc1OC (stereo not drawn)	20µM*	3.3%	-8.9%	-14.1%	-11.4%	17.0%	?
COc1ccc(NC(=O)c2c(C)oc3ccc(O)c(CN4CCN(Cc5ccccc5)CC4)c23)cc1Cl	.	.	-13.7%	3.5%	.	.	.
Cc1ccc(C(=O)NC(=S)Nc2cccc(NC(=O)c3ccccc3Cl)c2)cc1[N+](=O)[O-]	11.2µM*	3.4%	-0.9%	-12.3%	4.3%	32.2%	?
COc1ccc(-c2cc(C(=O)OCC(=O)c3ccc(C)c([N+](=O)[O-])c3)c3ccccc3n2)cc1	?	1.1%	2.2%	1.4%	1.9%	-6.0%	-36.8
C/C(=N\Nc1ccccc1)c1c(O)n(Cc2ccccc2)c(=O)[nH]c1=O	10µM*	-2.5%	-29.3%	-2.1%	1.1%	176.1%	-13.2
Cc1ccc(C(=O)C2=C(O)C(=O)N(Cc3ccco3)C2c2ccc(N(C)C)cc2)o1 (stereo not drawn)	?	-10.5%	-22.9%	-5.1%	.	3.5%	.
COc1ccccc1C1CC(c2ccco2)=NN1S(C)(=O)=O (stereo not drawn)	-0.5%	-7.0%	?	-7.1%	-2.3%	-19.2%	.
COc1cccc(NC(=O)Cn2c(CCC(=O)O)ccc2-c2cccs2)c1	.	0.9%	-19.7%	-0.1%	22.5%	6.1%	.
Cc1ccc(NC(=O)CC(C)S(=O)(=O)c2ccc3c(c2)NC(=O)CO3)cc1Cl (stereo not drawn)	.	.	2.8%	-5.8%	.	.	.
CCC(=O)N1CCC2(CC1)Oc1ccc(Cl)cc1C(=O)C21CC(c2ccccc2)=NO1 (stereo not drawn)	?	2.8%	-24.3%	3.3%	-2.5%	5.1%	?
CCCOc1ccc(-c2nc(-c3ccc(N)cc3)cs2)cc1	12.6µM*	0.9%	-5.8%	.	-12.0%	.	4.0
O=C(CSc1nnc2[nH]c(=O)cc(-c3ccccc3)n12)Nc1ccc(OC(F)(F)F)cc1	.	.	1.9%	-5.3%	.	.	.
CCCCOc1c(Br)cc(/C=C2\N=C(C)OC2=O)cc1OCC	3.55µM*	2.3%	-5.2%	0.2%	14.5%	-2.8%	-1.6
O=C(CN1CCN(c2ccccc2)CC1)NC(=O)NCc1ccco1	19.4%	3.1%	-16.3%	-8.1%	2.3%	-19.6%	.
CSc1nc2ccccc2cc1/C=C(\C#N)c1ccccc1	2µM*	7.3%	4.8%	2.4%	-5.8%	-1.8%	6.7
COc1cc(/C=N/n2c(-c3n[nH]c4c3CCC4)n[nH]c2=S)ccc1O	5.62µM*	-22.9%	1.3%	?	-13.5%	8.4%	?
O=C1CN(C(=O)COc2ccc(Cl)cc2Cl)C(c2ccccc2)c2cc(F)ccc2N1 (stereo not drawn)	.	.	5.5%	0.6%	.	.	.
Cc1ccc(CN2CCN(C3CCN(C(=O)OC(C)(C)C)CC3)C(=O)C2=O)cc1	.	.	-6.5%	0.1%	.	.	.
O=C1CC(Nc2ccc(N3CCOCC3)cc2)C(=O)N1c1cccc(C(F)(F)F)c1 (stereo not drawn)	11.2µM*	1.4%	28.2µM*	-9.3%	-26.3%	-2.6%	4.3

Assay outcomes as filed in PubChem BioAssay.
